Screening results: PubChem BioAssay, National Center for Advancing Translational Sciences (NCATS)
A selection: hits, their analogues and other compounds. The true share with any hit is near 5.2%.
rTrxR1 inhibitor = inhibitors of rat thioredoxin reductase 1 | O89049 | recombinant rTrxR1, NADPH fluorescence consumption, selenite substrate | Potency, µM (highest dose often 114 µM), for the others: at the highest dose activity change, negative = inhibition, hits mostly inhibitors | 1% of 390,000 active | AID 588453; note: nearly all actives have a fitted effect of over 65% in size
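Rat TrxR1 (90 nM in the dispensed reagent) was pre-reduced with 400 uM NADPH for 5 min at room temperature, then incubated with compound for 15 min. After 400 uM selenite was added, NADPH fluorescence (Ex 340/Em 450 nm) was followed for 8 min.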
mIDH1 inhibitor = human IDH1 R132H inhibition. AID 602179. O75874. Potency, µM (top dose mostly 76.6 µM), for the others: top-dose activity change, negative = inhibition, most hits filed as inhibitors. 0.093% of 390,000 active. IDH1-R132H enzyme, NADPH consumption, diaphorase/resazurin fluorescence; note: nearly all actives have a fitted effect of over 65% in size
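IDH1-R132H (0.5 ug/mL dispensed) in pH 7.5 Tris buffer was preincubated 30 min with compound, then given a substrate mix of 0.016 mM NADPH and 2 mM alpha-KG for 80 min at room temperature; remaining NADPH was read by diaphorase/resazurin fluorescence.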
TrxR1 substrate = is turned over as a substrate by rat TrxR1; O89049; purified TrxR1 substrate turnover, NADPH consumption readout; Potency, µM (series often up to 114 µM), without a hit: at the highest dose activity change, negative = substrate turnover; 0.01% of 390,000 active; note: nearly all actives have a fitted effect of over 50% in size
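Rat TrxR1, dispensed at 90 nM, was prereduced with 400 uM NADPH (final) for 5 min at ~22 deg C, then incubated with compound 15 min before 400 uM selenite. A first-read NADPH fluorescence drop versus no-compound background flagged substrates.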
Sfp inh = Sfp phosphopantetheinyl transferase inhibition | Q9F4F7 | Biochemical Sfp PPTase activity, qHTS | Potency, µM, for the others: largest response in the series, negative = inhibition, hits mostly inhibitors | 3.5% of 310,000 active;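 note: the enzyme is Sfp with the accession as filed and its product quenches rhodamine fluorescence; 0% = enzyme reaction without inhibitor and -100% = no enzyme wells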
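Buffer: 50 mM Hepes-Na pH 7.6, 10 mM MgCl2, 0.01% Nonidet P-40, 0.01% BSA. Enzyme 15 nM, pre-exposed to compound 15 min; substrates then added and fluorescence change tracked over 30 min.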
PLK1 PBD inh = inhibitors of human PLK1 polo-box domain binding. Plk1 PBD binding of FITC phosphopeptide, fluorescence polarization. Potency, µM, without a hit: max response, negative = inhibition, actives largely listed as inhibitors. 2.8% of 360,000 active. AID 720504; note: series mostly up to about 57 µM; nearly all actives have a fitted effect of over 65% in size
VDR inh = inhibitors of human vitamin D receptor; P11473; VDR-SRC2-3 peptide fluorescence polarization, 2 h; Potency, µM, for the others: max response, negative = inhibition, most hits filed as inhibitors; 0.93% of 400,000 active; AID 504847
Target sequence (P11473 whole entry, looked up): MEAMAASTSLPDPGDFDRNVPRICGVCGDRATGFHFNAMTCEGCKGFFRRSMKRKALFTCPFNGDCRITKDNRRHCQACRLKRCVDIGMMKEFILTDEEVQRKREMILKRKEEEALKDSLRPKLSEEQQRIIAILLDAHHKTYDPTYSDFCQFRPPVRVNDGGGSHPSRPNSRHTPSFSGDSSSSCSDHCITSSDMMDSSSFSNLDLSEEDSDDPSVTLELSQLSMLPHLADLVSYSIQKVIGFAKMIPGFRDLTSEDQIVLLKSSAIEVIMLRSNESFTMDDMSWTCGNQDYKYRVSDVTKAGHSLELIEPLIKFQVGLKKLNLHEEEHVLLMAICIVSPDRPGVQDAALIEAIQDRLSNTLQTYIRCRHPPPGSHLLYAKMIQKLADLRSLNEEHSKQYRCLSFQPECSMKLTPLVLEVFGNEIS
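Inhibition of the VDR/SRC2-3 peptide interaction is quantified by fluorescence polarization. Compounds (23 nl, pintool) incubate with the reagents for 2 hours at ambient room temperature.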
TbPYK inh = confirmation of Trypanosoma brucei pyruvate kinase inhibitors; shares compounds with PLK1 PBD inh; recombinant TbPYK, Kinase-Glo ATP luminescence; Potency, µM (top dose mostly 76.9 µM), for the others: top-dose activity change, negative = inhibition, actives largely listed as inhibitors; 67% of 890 active; AID 720569; note: nearly all actives have a fitted effect of over 70% in size
TbPYK ADP-Glo = inhibits T. brucei pyruvate kinase in orthogonal ADP-Glo assay | Potency, µM (top dose mostly 76.9 µM), for the others: at the highest dose activity change, negative = inhibition, actives largely listed as inhibitors | recombinant TbPYK, ADP-Glo luminescence, 60 min | 62% of 890 active | shares compounds with PLK1 PBD inh; note: nearly all actives have a fitted effect of over 75% in size
Numbers without * were called inactive; u = inconclusive; x = no result shown; [ ] = remark or other dose. Calls come from the whole dose curve; as a rule, active = well fitted curve in the direction sought with a large enough effect; inconclusive = small, poorly fitted or top-dose-only effect, or another doubt; inactive = no such curve, though single readings can be large; an effect the other way counts as inactive or inconclusive. Unless noted, % is set by controls: 0 for no effect and ±100 for the full control effect; potency is the fitted concentration of half-maximal effect.

SMILES	rTrxR1 inhibitor	mIDH1 inhibitor	TrxR1 substrate	Sfp inh	PLK1 PBD inh	VDR inh	TbPYK inh	TbPYK ADP-Glo
O=C(O)[C@H]1[C@H]2C[C@H]3c4[nH]c5ccccc5c4CCN3C[C@@H]2CC[C@@H]1O	x	x	x	16.6%	x	x	x	x
COc1ccc(C(=O)c2[nH]c(N)c(C(=O)NCCc3c[nH]c4ccccc34)c2-c2c(F)cccc2Cl)cc1	x	x	x	x	-11.5%	x	x	x
O=C(Nc1cnn(Cc2ccc(Cl)cc2)c1)c1cccs1	13.7%	-1.1%	-5.4%	-4.6%	6.7µM*	u	-5.6%	-13.5%
COc1ccc2c(c1)O[C@H](c1ccc3c(c1)OCO3)[C@@H](OC(=O)NCc1ccc3c(c1)OCO3)C2=O	x	x	x	0.2%	x	4.0%	x	x
Cc1ccc(/C=C2/NC(=O)N(Cc3ccccc3F)C2=O)o1	u	4.4%	-8.4%	14.1µM*	-3.1%	79.4µM*	u	35.5µM*
O=C(CSc1cccc2cccnc12)N1CCCC1	u	1.5%	59.4%[57.1 µM]	u	2.99µM*	-16.7%	u	u
Clc1cccc(Cc2c(-c3ccco3)nc3ccc(Br)cn23)c1	x	x	x	x	10.6µM*	x	u	u
Cc1ccc(C2CC(=O)N3CN(c4ccc(Br)cc4)CSC3=C2C#N)o1 (stereo not drawn)	u	7.0%	-3.4%	1.26µM*	-12.9%	44.7µM*	31.6µM*	15.8µM*
O=C(Nc1ccccc1C(F)(F)F)c1ccc2oc(=O)c(S(=O)(=O)c3ccc(F)cc3)cc2c1	33.2%	-6.0%	0.3%	x	x	-14.4%	x	x
COc1ccc(N2C(=O)CC(Sc3ncn[nH]3)C2=O)c(OC)c1 (stereo not drawn)	0.501µM*	10.5%	9.0%[57.1 µM]	5.62µM*	29.9µM*	0.0%	u	u
COc1cc(Cl)c(NS(=O)(=O)c2ccc(-c3coc(C)n3)cc2)c(OC)c1	8.2%[57.1 µM]	-15.3%	-3.6%[57.1 µM]	x	x	4.7%	x	x
O=C1C(=Cc2ccccc2Cl)CCc2ccccc21	x	x	x	x	-17.7%	x	25.1µM*	9.4%
CCCNC(=O)C1CC(=O)N(c2ccc(OCc3ccc(Cl)cc3)cc2)C1 (stereo not drawn)	-6.4%	12.9%	3.9%[57.1 µM]	9.7%	-19.3%	-6.3%	x	x
CCN(C(=O)COC(=O)c1ccc(O)cc1O)c1c(N)n(Cc2ccccc2)c(=O)[nH]c1=O	17.3%	-1.2%	-2.7%	x	-7.0%	-12.6%	x	x
Cc1nnc(NC(=O)CN2CCN(Cc3ccc(F)cc3Cl)CC2)s1	6.7%	-1.9%	-1.6%	24.5%	-5.7%	-19.9%	x	x
Oc1ccc(/C=N/Nc2nccnc2Cl)cc1	1.1%[57.1 µM]	6.9%	4.2%[57.1 µM]	-29.7%	-11.3%	-12.5%	15.8µM*	13.3%
Fc1cccc(/C=N/Nc2nccnc2Cl)c1	6.8%	9.5%	-1.1%	13.4%	-21.7%	-11.9%	u	0.5%
Cc1ccccc1OCC(=O)NCC(=O)OCc1ccc2ccccc2c1	3.5%	x	0.5%	x	x	-8.6%	x	x
Cc1ccc(/C=C/C(=O)N2CC(C)CC(C)C2)o1 (stereo not drawn)	u	0.1%	-6.0%	15.8µM*	26.7µM*	u	u	31.6µM*
N#CC1=C2SCN(c3ccccc3)CN2C(=O)CC1c1cccs1 (stereo not drawn)	u	-2.2%	-5.5%	0.794µM*	26.7µM*	u	2.82µM*	2.51µM*
Cc1ccccc1C(=O)N1CCC(C(=O)N2CCN(c3ncccn3)CC2)CC1	9.2%	-12.6%	3.0%	x	-2.3%	5.9%	x	x
CC(C)(C)C1CCC(=NNC(=S)Nc2cccnc2)CC1 (stereo not drawn)	-23.4%	12.8%	-11.5%	u	-2.3%	9.0%	x	x
O=C(Nc1ccc(C(=O)N2CCCC2)cc1)c1ccccc1	14.4%	-1.0%[38.3 µM]	6.0%	x	-6.5%	7.3%	28.2µM*	8.4%
COC1=C(OC)C(=O)C(Sc2ccc3ccccc3c2)=CC1=O	u	13.9%	9.9%[57.1 µM]	x	0.752µM*	8.91µM*	0.355µM*	2.24µM*
N#Cc1ccccc1-c1ccc2ncnc(NC3CC3)c2c1	x	x	x	15.8%	x	u	x	x
SMILES	rTrxR1 inhibitor	mIDH1 inhibitor	TrxR1 substrate	Sfp inh	PLK1 PBD inh	VDR inh	TbPYK inh	TbPYK ADP-Glo
COc1ccc(OCC(=O)OC2CCCN(C)C2)cc1 (stereo not drawn)	-13.1%	-8.6%	-10.1%	9.4%	0.5%	5.0%	x	x
N#CC1=C2SCN(c3ccccc3)CN2C(=O)CC1c1c(Cl)cccc1Cl (stereo not drawn)	u	-4.7%	-4.3%	5.01µM*	13.4µM*	22.4µM*	3.16µM*	2.51µM*
OC[C@@H](O)C(O)[C@H](O)[C@@H](O)CO (stereo partly drawn)	x	x	x	-2.3%	x	-0.4%	x	x
N#CC1=C2SCN(Cc3ccccc3)CN2C(=O)CC1c1ccccc1F (stereo not drawn)	u	8.9%	6.9%[57.1 µM]	2µM*	16.8µM*	50.1µM*	1.78µM*	1.58µM*
COc1ccc2[nH]c(=O)c(C(=O)O)cc2c1	29.8%[57.1 µM]	-1.2%	45.8%[57.1 µM]	6.3%	-9.1%	-8.8%	x	x
Cc1ccsc1/C=N/Nc1nc(=O)[nH]nc1C	-20.7%	2.7%	-17.9%	12.4%	1.2%	-7.7%	17.8µM*	8.2%
Oc1ccc(C2C[C@H]3CC[C@@H]2C3)cc1O (stereo partly drawn)	u	2.4%	10.9%[57.1 µM]	22.4µM*	u	-13.5%	10µM*	14.1µM*
CCCCc1nc2c(c3c1C[C@H](C)OC3)CN(C(=O)Cc1cccs1)CC2	x	x	x	5.3%	x	x	x	x
NCCCC[C@H](NC(=O)[C@H](Cc1c[nH]c2ccccc12)NC(=O)[C@H](CC(=O)O)NC(=O)[C@H](Cc1cnc[nH]1)NC(=O)[C@H](CO)NC(=O)[C@H](Cc1c[nH]c2ccccc12)NC(=O)[C@H](Cc1cnc[nH]1)NC(=O)[C@@H]1CCC(=O)N1)C(=O)N1CCC[C@H]1C(=O)NCC(N)=O	x	x	x	-26.0%	x	-3.3%	x	x
O=C1C(=Cc2ccc(Cl)cc2)CCc2ccccc21	x	x	x	x	1.6%	x	25.1µM*	6.7%
O=C(O[C@H]1[C@H](Cc2ccccc2)NS(=O)(=O)[C@H]2CC3C=C[C@]12O3)c1ccc(Br)cc1	19.8%	x	-0.2%	x	x	x	x	x
COc1ccc(C=C2CCc3ccccc3C2=O)cc1	x	x	x	x	4.0%	x	25.1µM*	12.3%
